Hits are enriched below; roughly 5.7% of the tested compounds scored in any of these assays.
hcDAF-12 act – H. contortus DAF-12 activation, primary screen; activation, % at 6.8 µM; AID 652067; HEK293 hcDAF-12 lit1-tk-luc reporter, luminescence; 0% DMSO, 100% Δ7-dafachronic acid; actives 1.4% (n = 370,000);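 active = activation above the mean of all tested compounds plus 3 SD, cut at about 5.5% in these data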;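 note: 100% = response to 3 µM Δ7-dafachronic acid high control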
hgDAF-12 ag – agonists of H. glycines DAF-12 nuclear receptor | HEK293 GAL4-hgDAF12 UAS-luciferase reporter, agonist luminescence; normalized to butyrate control | activation, % at 6.8 µM | actives 1.8% (n = 370,000);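 active = activation above a cutoff set at the mean of all screened compounds plus 3 SD, cut at about 10% in these data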;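 note: 0% = DMSO wells and 100% = sodium butyrate wells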
DAX1 inh-1 – inhibits human nuclear receptor DAX1. HEK293 Gal4-DAX1 luciferase reporter, luminescence. inhibition, % at 6.75 µM. AID 504766. actives 0.99% (n = 340,000);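 active = inhibition above the mean over all tested compounds plus 3 SD, cut at about 4.2% in these data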;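 note: 0% = DAX1-transfected cells with DMSO and 100% = empty-vector control cells with DMSO; inhibition shows as a rise in luminescence from relieved DAX1 repression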
DAX1 inh-2 – inhibitors of DAX1 repression of SF-1 activated StAR promoter. inhibition, % at 6.8 µM. actives 1.1% (n = 370,000). HEK293T StAR-luciferase reporter, SF-1/DAX-1 repression relief. AID 652010;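 active = inhibition above the mean over all tested compounds plus 3 SD, cut at about 3.6% in these data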;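 note: 0% = DAX-1 cells with DMSO and 100% = cells lacking DAX-1 with DMSO; higher inhibition means more luminescence from relief of DAX-1 repression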
ssDAF12 agonist – activators of S. stercoralis DAF-12 nuclear receptor. AID 652126. HEK293 ssDAF-12/GRIP1 lit1-tk-luc reporter, luminescence; % of 3 µM dafachronic acid response. actives 1% (n = 370,000). activation, % at 6.8 µM;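 active = activation above the mean over all tested compounds plus 3 SD, cut at about 0.9% in these data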;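 note: 0% = DMSO-only wells and 100% = 3 µM delta7-dafachronic acid wells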
AHR act – activates the human aryl hydrocarbon receptor | P35869 | AHR-responsive luciferase reporter cells, luminescence | activation, % at 5 µM | actives 2.5% (n = 320,000) | AID 2796; in the data active = activation above about 47%;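 note: 0% = vehicle wells and 100% = reference agonist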
LXR ag – counter-screen for hcDAF-12 agonists: agonists of human LXR-beta | activation, % at 6.8 µM | HEK293 Gal4-LXR tk-luc reporter, luminescence, 24 h; normalized: DMSO 0%, positive control 100% | shares compounds with hcDAF-12 act | 3,400 tested, under 10 active | AID 743027;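 active = mean percent activation of the reporter above a cutoff set as the average over tested compounds plus their standard deviation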
Target sequence (P55055 whole entry, looked up, the tested form may be a part): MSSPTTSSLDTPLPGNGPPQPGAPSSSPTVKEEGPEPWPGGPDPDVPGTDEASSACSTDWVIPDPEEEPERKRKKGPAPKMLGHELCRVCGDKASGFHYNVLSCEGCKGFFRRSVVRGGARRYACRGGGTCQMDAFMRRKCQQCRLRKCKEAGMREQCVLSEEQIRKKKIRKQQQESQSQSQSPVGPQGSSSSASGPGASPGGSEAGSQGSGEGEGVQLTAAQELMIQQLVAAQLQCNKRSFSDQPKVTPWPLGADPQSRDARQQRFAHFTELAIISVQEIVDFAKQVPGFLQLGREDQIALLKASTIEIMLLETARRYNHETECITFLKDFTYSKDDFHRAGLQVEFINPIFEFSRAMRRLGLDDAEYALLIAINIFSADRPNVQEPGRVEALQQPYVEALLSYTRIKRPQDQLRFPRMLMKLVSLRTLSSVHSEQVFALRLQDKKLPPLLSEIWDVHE
hcDAF12 ag – confirmation of H. contortus DAF-12 agonists; shares compounds with hcDAF-12 act; HEK293 hcDAF-12 lit1-tk-luc reporter, luminescence; % of Δ7-dafachronic acid response; activation, % at 6.8 µM; actives 61% (n = 3,400);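 active = mean activation across triplicate tests above the threshold derived from the earlier primary screen, cut at about 5.5% in these data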;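 note: 0% = DMSO only wells and 100% = 3 µM Δ7-dafachronic acid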
Starred values were filed as active, the others as inactive; nt = no result given.

SMILES	hcDAF-12 act	hgDAF-12 ag	DAX1 inh-1	DAX1 inh-2	ssDAF12 agonist	AHR act	LXR ag	hcDAF12 ag
O=C(CCc1nnc(Cc2c[nH]c3ccccc23)o1)NCCC1CCCCO1 (stereo not given)	6.8*	6	1	0	0	nt	0	2
Cc1ccc(C(=O)NC(=S)Nc2c(C)ccc3nsnc23)cc1	7.6*	0	0	0	1.6*	94*	0	3
CNC(=O)c1sc(-c2ccccn2)nc1C	0	0	0	0	-2	-2	nt	nt
COc1ccccc1NC(=O)Nc1cccc(C(=O)O)c1	0	2	-1	0	-1	3	nt	nt
Cc1ccc(N/N=C2\CS(=O)(=O)N(C)c3ccsc32)cc1	10*	8	11*	1	1.2*	41	0	8.7*
CC(C)CCN(C(=S)Nc1cccc(F)c1)C1CCN(C(C)C)CC1	0	-3	0	0	-2	0	nt	nt
COc1ccc(N=Nc2ccc3ccccc3c2)c(O)c1	8.1*	5	4	1	0	49*	2	12*
CN(/N=C/c1cccnc1)c1cnn(-c2ccc(F)c(Cl)c2)c(=O)c1Cl	0	0	1	0	-1	25	nt	nt
COc1ccc(-c2noc(C3CCCN(C(=O)N[C@@H]4C[C@H]4c4ccccc4)C3)n2)cc1 (stereo not given in full)	2	8	nt	2	-1	nt	nt	nt
O=C(Cc1ccccc1)Nc1ccc(NC(=O)C2CCCCC2)nc1	-3	1	-1	-1	-2	0	nt	nt
CC1CCc2c(nc3sc4c(c3c2N)CCCC4)C1 (stereo not given)	7.1*	21*	1	2	0	16	1	2
CCOC(=O)c1ccc2c(c1)nc(-c1ccccn1)n2CC	7.6*	8	2	2	0.9*	17	1	8.7*
COc1ccc(C(=O)NC(C)c2ccc(-n3ccnc3)cc2)cc1[N+](=O)[O-] (stereo not given)	-2	1	1	0	-1	9	nt	nt
COC(=O)C1=C(C)N(Cc2ccc(C(F)(F)F)cc2)C(=NCc2ccc(C(F)(F)F)cc2)NC1c1ccccc1C(F)(F)F (stereo not given)	-1	0	nt	0	-1	nt	nt	nt
COc1cc(C(=O)Nc2ccc3c(c2)N(C(=O)CN2CCN(C)CC2)c2ccccc2CC3)cc(OC)c1OC	0	-3	1	1	-1	5	nt	nt
Oc1c(C=Nc2ccccc2)sc(=S)n1Cc1ccccc1	-2	-1	0	0	-1	23	nt	nt
O=C(N/N=C\c1cc(Br)cs1)c1ccncc1	0	1	1	0	-1	5	nt	nt
CCCCNC(=O)c1nc(-c2ccccc2)oc1-c1ccc(Cl)cc1	0	2	nt	0	-1	nt	nt	nt
Cc1nc2nc(-c3ccco3)nn2c(C)c1Cl	6.8*	3	1	0	0	31	0	5
C/C(=N\NC(=S)Nc1ccc(C)c(C)c1)c1ccc(N2CCOCC2)cc1	6.9*	3	0	0	0	30	0	2
CCOCCCNC(=O)c1cc2c(=O)n3cccc(C)c3nc2s1	12*	1	0	0	0	20	0	3
Clc1ccc(OCCCCN2CCc3ccccc3C2)cc1	10*	8	-1	0	0	16	0	3
O=C(CC1C(=O)NCCN1Cc1ccccc1)NCCCOc1cccnc1 (stereo not given)	14*	1	1	1	-1	-8	0	0
CCOC(=O)c1cnn(-c2ncnc3sc4c(c23)CCC4)c1N	7.3*	2	0	0	1	33	0	4
Cc1cccc(NC(=O)c2c(O)c3ccccc3n(C)c2=O)c1	7.5*	5	1	1	1.1*	40	1	12*
SMILES	hcDAF-12 act	hgDAF-12 ag	DAX1 inh-1	DAX1 inh-2	ssDAF12 agonist	AHR act	LXR ag	hcDAF12 ag
COc1ccc(C(=O)NC(=S)N2CCCc3ccccc32)cc1OC	0	-4	0	0	-1	5	nt	nt
C=CCn1c(=N)c(C(=O)NCCCOC)cc2c(=O)n3cccc(C)c3nc21	-2	-1	0	0	-1	6	nt	nt
O=C(NCc1cc2ccccc2[nH]1)C1CCC(=O)N(CCCN2CCCC2=O)C1 (stereo not given)	6.9*	2	2	0	0	25	0	5
C=CCn1c(C)nnc1SCC(=O)Nc1nc(C)c(C(=O)N(C)C)s1	7.3*	3	2	0	-1	-2	0	1
Nc1nc2n(n1)C(c1cccs1)CC(c1ccccc1)N2 (stereo not given)	-2	-1	-1	0	-2	-3	nt	nt
Cc1nn(C2CCS(=O)(=O)C2)c(C)c1C=O (stereo not given)	0	-1	0	-1	-1	3	nt	nt
O=C(CSc1nnc(-c2ccc(F)cc2)o1)NC1CCCCC1	-2	-1	1	1	-2	-1	nt	nt
CC(=O)c1cccc(NC(=O)C(=O)c2cn(CC(=O)N3CCCCC3)c3ccccc23)c1	0	-1	-1	-1	-2	1	nt	nt
Cc1ccc(OCC(=O)c2cc(C)n(C3CC3)c2C)c([N+](=O)[O-])n1	1	0	1	1	-2	-3	nt	nt
NNc1nc(-c2ccccc2Cl)nc2sc3c(c12)CCCC3	8.3*	9	2	2	1	31	1	7.7*
O=C(CCCN1C(=O)NC2(CCCC2)C1=O)NCc1ccccc1	-1	-1	0	3	-1	-1	nt	nt
Nc1c2ccccc2nc2ccccc12	14*	5	3	0	2.6*	27	1	25*
CC(C)(C)C(=O)CN1C(=O)NC2(CCOc3ccccc32)C1=O (stereo not given)	8.0*	5	1	3.7*	0	nt	0	4
O=C(O)Cc1ccc(N=Nc2c(O)c(C(=O)O)cc3ccccc23)cc1	6.8*	10	1	0	0	30	0	1
Cc1ccc(C(=O)Cn2c(=N)n(N)c3ccccc32)cc1	7.5*	9	4.6*	2	1.6*	40	0	4
COc1ccc(S(=O)(=O)N2CCCCC2)cc1NC(=O)c1ccc2c(c1)OCO2	-1	-3	0	0	-2	-1	nt	nt

Screens deposited in PubChem by The Scripps Research Institute Molecular Screening Center.
